From PubChem BioAssay (NCATS)
Inconclusive results are not listed. Calls of active or inactive are those of the source. Unless noted, calls follow the shape of the dose curve; as a rule, active = well fitted curve in either direction with a large enough effect (not every such curve was filed as active); inconclusive = small, poorly fitted or top-dose-only effect, or another doubt; inactive = flat fitted curve, though single readings scatter.

Legend:
[1] = biological target: Lysosomal acid glucosylceramidase (Homo sapiens) (UniProt P04062); experiment: Glucocerebrosidase-p2 (AID 348; in the data active = potency below about 10 µM; also: potency is read from the fitted curve at half-maximal effect); conditions: purified GBA, blue fluorogenic substrate, 40 min
Sequence of Lysosomal acid glucosylceramidase (Homo sapiens) (P04062 whole entry, looked up): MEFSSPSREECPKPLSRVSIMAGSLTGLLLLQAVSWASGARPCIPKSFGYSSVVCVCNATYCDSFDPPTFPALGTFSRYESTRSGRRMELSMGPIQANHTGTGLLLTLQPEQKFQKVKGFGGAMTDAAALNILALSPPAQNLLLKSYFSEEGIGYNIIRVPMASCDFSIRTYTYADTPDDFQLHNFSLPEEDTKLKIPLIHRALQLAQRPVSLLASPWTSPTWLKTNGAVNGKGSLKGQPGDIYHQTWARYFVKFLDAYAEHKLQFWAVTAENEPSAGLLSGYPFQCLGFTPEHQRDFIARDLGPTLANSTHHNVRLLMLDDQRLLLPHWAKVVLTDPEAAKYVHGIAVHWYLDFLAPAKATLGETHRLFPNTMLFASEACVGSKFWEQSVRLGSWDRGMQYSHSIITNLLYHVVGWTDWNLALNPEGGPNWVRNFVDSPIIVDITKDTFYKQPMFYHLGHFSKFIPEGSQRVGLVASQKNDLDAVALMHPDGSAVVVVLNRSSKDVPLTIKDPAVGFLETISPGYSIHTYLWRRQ
Method in brief: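 Compounds titrated from 0.6 nM upwards against 0.2 nM enzyme in pH 5.9 citric acid/KH2PO4, taurocholate, tween-20; blue fluorogenic substrate 80 uM, 40 min room temperature, stopped and read Ex 365/Em 440 for AC50.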

[2] = AP1 Signaling Pathway (AID 357); conditions: ME-180 AP-1-bla reporter, EGF-induced, beta-lactamase ratio, 5 h; at 7.69 µM (top of the series) unless noted;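 also: ME-180 reporter cells stimulated with EGF at its EC50 level; % is scaled to controls: 0 for no effect and ±100 for the full control effect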
Method in brief: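 Modulation of EGF-driven AP-1 transcription was assessed with a beta-lactamase reporter in ME-180 cells. Compound and EC50 EGF were co-incubated 5 hours at 37 °C before 2.5-hour CCF4 loading at room temperature and dual-emission reading.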

[3] = biological target: Cytochrome P450 1A2 (Homo sapiens) (UniProt P05177); experiment: p450-cyp1a2 (AID 410; calls by dose curve; also: potency is read from the fitted curve at half-maximal effect;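 as to activity change, negative = inhibition: -100% = full effect of reference inhibitor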); conditions: recombinant CYP1A2, luciferin-ME demethylation, luminescence; series mostly up to 57 µM
Sequence of Cytochrome P450 1A2 (Homo sapiens) (P05177 whole entry, looked up): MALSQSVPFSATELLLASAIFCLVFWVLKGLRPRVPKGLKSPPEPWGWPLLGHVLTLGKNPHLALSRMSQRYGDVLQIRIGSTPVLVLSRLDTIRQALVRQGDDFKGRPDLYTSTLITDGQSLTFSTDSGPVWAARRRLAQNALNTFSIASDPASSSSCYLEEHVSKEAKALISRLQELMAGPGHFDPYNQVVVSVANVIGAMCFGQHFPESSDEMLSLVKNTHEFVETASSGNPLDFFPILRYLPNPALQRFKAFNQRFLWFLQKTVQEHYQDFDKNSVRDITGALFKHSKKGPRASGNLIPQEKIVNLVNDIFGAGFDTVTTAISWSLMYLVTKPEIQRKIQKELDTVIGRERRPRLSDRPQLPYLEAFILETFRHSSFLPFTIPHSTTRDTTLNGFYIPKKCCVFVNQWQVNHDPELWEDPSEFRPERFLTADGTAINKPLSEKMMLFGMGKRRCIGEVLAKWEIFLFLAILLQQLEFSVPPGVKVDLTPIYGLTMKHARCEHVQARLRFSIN
Method in brief: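 Inhibition was calculated relative to 57 uM furafylline (full inhibition). The reaction used human CYP1A2 at 20nM with Luciferin-ME at its Km, 100uM, driven by an NADPH-regenerating system for 60 min at room temperature.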

[4] = NFAT Signaling Pathway (AID 444); conditions: Jurkat NFAT-bla M1, carbachol, beta-lactamase ratio, 5 h; at 7.69 µM (top of the series) unless noted;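 also: carbachol stimulus at about its EC50 of 1 µM final; % is scaled to controls: 0 for no effect and ±100 for the full control effect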
Method in brief: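 Jurkat cells with NFAT-driven β-lactamase reporter and co-expressed M1 receptor, stimulated with carbachol (final 1 uM, ~EC50), compound titration, 5 h at 37 °C. CCF4 loaded 1 h at RT; 460/530 nm ratio gave %activity and AC50.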

[5] = Stat Signaling Pathway (AID 446); conditions: ME-180 SIE beta-lactamase reporter, IL-6 stimulated, 5 h; at 7.69 µM (top of the series) unless noted;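 also: ME-180 cervical cancer cells given 40 pM IL-6 alongside compound; SIE-controlled beta-lactamase reporter measured as 460/530 nm FRET emission ratio; % is scaled to controls: 0 for no effect and ±100 for the full control effect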
Method in brief: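 Reporter line: ME-180 cervical carcinoma, SIE-beta-lactamase. Treatment: compound with 40 pM IL-6, 5 hrs, 37 C, in low-serum OPTI-MEM with 10 mM HEPES pH 7.3. Detection: 460/530 nm fluorescence.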

[6] = biological target: Glucocorticoid receptor (Homo sapiens) (UniProt P04150); experiment: GR-EFC Redistribution (AID 451; calls by dose curve; also: potency is read from the fitted curve at half-maximal effect); conditions: CHO-K1 GR-EFC translocation, beta-gal luminescence, 2 h
Sequence of Glucocorticoid receptor (Homo sapiens) (P04150 whole entry, looked up, the tested form may be a part): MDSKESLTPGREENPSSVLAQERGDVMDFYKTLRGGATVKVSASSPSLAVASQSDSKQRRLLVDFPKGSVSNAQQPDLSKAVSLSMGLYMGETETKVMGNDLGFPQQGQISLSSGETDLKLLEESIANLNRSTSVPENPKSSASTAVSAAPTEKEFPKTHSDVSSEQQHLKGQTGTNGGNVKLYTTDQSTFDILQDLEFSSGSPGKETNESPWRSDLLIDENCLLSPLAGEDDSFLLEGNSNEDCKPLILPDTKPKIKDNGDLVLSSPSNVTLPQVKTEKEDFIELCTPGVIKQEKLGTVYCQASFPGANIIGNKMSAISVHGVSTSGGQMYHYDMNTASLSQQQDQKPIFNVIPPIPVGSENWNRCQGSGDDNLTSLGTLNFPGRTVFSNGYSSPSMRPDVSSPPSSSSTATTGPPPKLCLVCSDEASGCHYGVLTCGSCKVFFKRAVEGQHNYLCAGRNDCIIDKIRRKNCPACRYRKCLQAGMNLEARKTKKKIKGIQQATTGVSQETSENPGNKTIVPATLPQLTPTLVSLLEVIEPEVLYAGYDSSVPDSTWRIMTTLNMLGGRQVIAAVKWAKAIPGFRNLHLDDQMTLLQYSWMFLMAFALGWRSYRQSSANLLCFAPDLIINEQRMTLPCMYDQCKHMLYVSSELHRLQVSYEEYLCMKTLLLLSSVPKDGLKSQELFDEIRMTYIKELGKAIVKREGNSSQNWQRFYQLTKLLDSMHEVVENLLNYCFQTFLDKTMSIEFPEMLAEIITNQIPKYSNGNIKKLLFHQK
Method in brief: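 CHO-K1 cells expressing nuclear EA and GR-ED fragments of b-gal; compounds titrated up to 46 uM final, 2 h at 37 C. GR nuclear translocation read as complemented b-gal luminescence after 1 h RT detection.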

[7] = biological target: Mitogen-activated protein kinase 10 (Mus musculus) (UniProt Q61831); experiment: JNK3 AlphaScreen Assay (AID 530); conditions: JNK3 lysate, c-Jun phosphorylation; series mostly up to 57.1 µM;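 also: kinase came from lysate of stimulated human HepG2 cells; signal reports phosphorylation of biotinylated GST-cJun 1-79 at Ser73 with 10 µM ATP; % is scaled to controls: 0 for no effect and ±100 for the full control effect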
Method in brief: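 qHTS format: compounds tested as titrations against IL-1beta/TNF-alpha-activated HepG2 lysate JNK3 with biotin-GST-cJun substrate and 10 uM ATP at room temperature. Loss of anti-phospho-cJun AlphaScreen signal indicates inhibition.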

[8] = biological target: 3',5'-cyclic-AMP phosphodiesterase 4B (Homo sapiens) (UniProt Q07343); experiment: qHTS Assay for Inhibitors of PDE-IV (AID 607; active = well fitted activation curve with a large enough effect in the main read-out, with a control signal flat, not every such curve was filed as active; also: % of control where 0% means no effect); conditions: HEK293 ACTOne CNG channel cells, membrane potential fluorescence; series mostly up to 22.9 µM
Sequence of 3',5'-cyclic-AMP phosphodiesterase 4B (Homo sapiens) (Q07343 whole entry, looked up): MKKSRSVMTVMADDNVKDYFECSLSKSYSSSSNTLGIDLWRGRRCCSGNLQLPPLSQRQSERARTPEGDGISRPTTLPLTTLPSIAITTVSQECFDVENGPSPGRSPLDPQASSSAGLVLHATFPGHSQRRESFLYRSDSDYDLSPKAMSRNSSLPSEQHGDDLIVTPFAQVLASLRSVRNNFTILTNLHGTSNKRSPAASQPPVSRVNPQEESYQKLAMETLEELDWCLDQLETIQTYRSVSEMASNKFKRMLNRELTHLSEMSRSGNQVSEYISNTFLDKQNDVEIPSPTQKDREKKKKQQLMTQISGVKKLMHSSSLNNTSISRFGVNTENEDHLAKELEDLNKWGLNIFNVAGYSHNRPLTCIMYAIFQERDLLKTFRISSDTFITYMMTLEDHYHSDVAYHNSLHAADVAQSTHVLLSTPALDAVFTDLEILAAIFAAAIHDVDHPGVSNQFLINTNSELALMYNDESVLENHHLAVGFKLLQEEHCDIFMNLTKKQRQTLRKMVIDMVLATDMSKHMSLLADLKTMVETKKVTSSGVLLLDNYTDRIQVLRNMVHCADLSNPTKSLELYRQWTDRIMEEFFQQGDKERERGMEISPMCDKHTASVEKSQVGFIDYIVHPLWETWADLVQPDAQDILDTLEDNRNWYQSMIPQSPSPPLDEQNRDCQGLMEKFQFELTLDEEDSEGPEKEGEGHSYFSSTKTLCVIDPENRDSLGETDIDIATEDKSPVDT
Method in brief: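 Cell-based read-out of cAMP via a modified cyclic nucleotide-gated channel and membrane potential dye (535/590 nm) in HEK293 cells expressing PDE4 endogenously. Compounds tested up to 22.9 uM final; 100 uM RO 20-1724 reference.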

[9] = biological target: Cytochrome P450 3A4 (Homo sapiens) (UniProt P08684); experiment: qHTS Assay for Activators of Cytochrome P450 3A4 (AID 885; active = well fitted curve in the direction sought with a large enough effect; an effect the other way counts as inactive or inconclusive; also: nearly all actives have a fitted effect of over 65% in size; also: potency is read from the fitted curve at half-maximal effect); conditions: recombinant CYP3A4, Luciferin-PPXE luminescence, 60 min; series mostly up to 57.1 µM
Sequence of Cytochrome P450 3A4 (Homo sapiens) (P08684 whole entry, looked up): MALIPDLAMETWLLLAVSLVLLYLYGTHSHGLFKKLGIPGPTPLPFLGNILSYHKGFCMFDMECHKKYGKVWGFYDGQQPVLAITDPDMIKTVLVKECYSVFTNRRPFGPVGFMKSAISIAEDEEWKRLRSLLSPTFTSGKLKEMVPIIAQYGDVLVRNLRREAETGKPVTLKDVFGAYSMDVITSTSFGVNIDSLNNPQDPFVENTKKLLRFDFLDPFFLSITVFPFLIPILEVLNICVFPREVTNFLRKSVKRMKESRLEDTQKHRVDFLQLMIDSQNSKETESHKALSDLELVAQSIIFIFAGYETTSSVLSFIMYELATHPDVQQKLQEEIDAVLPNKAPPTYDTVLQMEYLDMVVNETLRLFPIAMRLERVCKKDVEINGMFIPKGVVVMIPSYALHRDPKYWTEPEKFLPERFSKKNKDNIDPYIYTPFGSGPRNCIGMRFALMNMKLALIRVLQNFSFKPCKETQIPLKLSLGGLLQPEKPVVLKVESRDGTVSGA
Method in brief: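 Signal was normalized against complete inhibition by 57 uM ketoconazole. The reaction used 20nM CYP3A4 with 25uM Luciferin-PPXE, 10-min compound preincubation and a 60-min NADPH-supported step at RT.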

[10] = qHTS Assay for Lipid Storage Modulators (AID 1519; calls by dose curve); conditions: Drosophila S3 cells, BODIPY lipid droplet/cell ratio, laser cytometry, cells loaded with oleic acid; for activity change, negative = inhibition: at 57.5 µM (top of the series)
Method in brief: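 Cells seeded at 5,000 per well were treated with compounds over a concentration series and loaded with oleic acid (400 uM, as added). Lipid droplet fluorescence (488 nm excitation, 500-530 nm channel) was read by laser-scanning cytometry and normalized to 20 uM Triacsin C.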

[11] = Primary qHTS for small molecule stabilizers of the endoplasmic reticulum resident proteome: Secreted ER Calcium Modulated Protein (SERCaMP) assay (AID 1508630; active = well fitted curve in the direction sought with a large enough effect; an effect the other way counts as inactive or inconclusive; also: % is scaled to controls: 0 for no effect and ±100 for the full control effect); conditions: SH-SY5Y GLuc-SERCaMP (Gaussia luciferase released on ER calcium loss) secretion, thapsigargin, luminescence; series mostly up to 38.4 µM
Method in brief: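 GLuc-SERCaMP-expressing SH-SY5Y cells, pretreated 16 h with compound, are challenged with thapsigargin to empty ER calcium stores; after 4 h, coelenterazine is added directly to the medium and luminescence is imaged.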

[12] = biological target: Cytochrome P450 2D6 (Homo sapiens) (UniProt P10635); experiment: qHTS Assay for Inhibitors and Substrates of Cytochrome P450 2D6 (AID 891; active = well fitted curve in the direction sought with a large enough effect; an effect the other way counts as inactive or inconclusive; also: potency is read from the fitted curve at half-maximal effect; nearly all actives have a fitted effect of over 60% in size); conditions: recombinant CYP2D6, luciferin-ME EGE luminescence; series mostly up to 57.1 µM
Sequence of Cytochrome P450 2D6 (Homo sapiens) (P10635 whole entry, looked up): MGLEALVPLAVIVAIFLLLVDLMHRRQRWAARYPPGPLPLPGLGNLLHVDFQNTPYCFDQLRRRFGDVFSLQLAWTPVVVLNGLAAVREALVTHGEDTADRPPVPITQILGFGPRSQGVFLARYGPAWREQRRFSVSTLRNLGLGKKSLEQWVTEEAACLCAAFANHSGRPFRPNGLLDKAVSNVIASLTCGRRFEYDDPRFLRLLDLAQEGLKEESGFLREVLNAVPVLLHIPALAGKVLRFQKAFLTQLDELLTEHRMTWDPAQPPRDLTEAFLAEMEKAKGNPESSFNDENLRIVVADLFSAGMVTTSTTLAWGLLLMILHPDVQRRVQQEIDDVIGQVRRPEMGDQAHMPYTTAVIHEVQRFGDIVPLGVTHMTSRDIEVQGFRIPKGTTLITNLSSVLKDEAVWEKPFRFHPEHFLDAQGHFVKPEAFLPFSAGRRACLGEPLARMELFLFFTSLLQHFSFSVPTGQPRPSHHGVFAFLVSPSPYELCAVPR
Method in brief: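 Human CYP2D6 (5 nM) with 30 uM Luciferin-ME EGE (at Km) in 100 mM KPO4, compound preincubated 10 min, then NADPH regeneration system for 60 min at room temperature. Luciferin read by luminescence; normalized to 1.43 uM quinidine.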

[13] = biological target: Cytochrome P450 2C9 (Homo sapiens) (UniProt P11712); experiment: qHTS Assay for Inhibitors and Substrates of Cytochrome P450 2C9 (AID 883; active = well fitted curve in the direction sought with a large enough effect; an effect the other way counts as inactive or inconclusive; also: nearly all actives have a fitted effect of over 60% in size; also: potency is read from the fitted curve at half-maximal effect); conditions: recombinant CYP2C9, luciferin-H luminescence, 60 min; series mostly up to 57.1 µM
Sequence of Cytochrome P450 2C9 (Homo sapiens) (P11712 whole entry, looked up): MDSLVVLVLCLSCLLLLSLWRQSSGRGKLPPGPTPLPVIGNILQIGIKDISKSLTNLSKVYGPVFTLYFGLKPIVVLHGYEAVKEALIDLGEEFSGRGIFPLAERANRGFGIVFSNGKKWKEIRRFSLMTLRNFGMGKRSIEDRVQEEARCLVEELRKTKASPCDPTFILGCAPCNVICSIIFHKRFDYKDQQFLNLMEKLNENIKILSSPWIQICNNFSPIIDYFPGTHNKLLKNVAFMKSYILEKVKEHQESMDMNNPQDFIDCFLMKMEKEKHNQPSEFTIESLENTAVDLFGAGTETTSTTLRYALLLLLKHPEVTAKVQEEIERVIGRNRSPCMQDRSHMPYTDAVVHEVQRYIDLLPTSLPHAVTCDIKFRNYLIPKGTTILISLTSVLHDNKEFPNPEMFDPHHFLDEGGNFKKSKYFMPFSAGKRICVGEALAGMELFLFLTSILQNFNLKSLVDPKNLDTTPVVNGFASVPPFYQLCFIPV
Method in brief: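 Signal: luciferase luminescence reporting luciferin produced by CYP2C9. Conditions: 10nM enzyme, Luciferin-H 100uM at KM, 25mM KPO4, 37C, 60 min NADPH-driven reaction. Reference: 57uM sulphaphenazole as 100% inhibition.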

[14] = Confirmation and Secondary Assay for Modulators of Hemoglobin Beta Chain Splicing at IVS2 654 locus (AID 910; active = well fitted curve in the direction sought with a large enough effect; an effect the other way counts as inactive or inconclusive;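 also: HeLa cells stably carrying EGFP split by mutant beta-globin IVS2-654 intron; % of control where 0% means no effect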); conditions: HeLa EGFP-654 splicing reporter, GFP fluorescence, 48 h; series mostly up to 38.3 µM
Method in brief: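 HeLa cells stably expressing EGFP interrupted by β-globin IVS2-654 intron, seeded overnight in Opti-MEM/2% FCS, then treated 2 days at 37 °C. Restored splicing read as total peak GFP intensity per well by laser scanning cytometry (488 nm excitation, 500–520 nm emission); 500 nM antisense PNA as control.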

[15] = Confirmation and Secondary Assay for Modulators of Hemoglobin Beta Chain Splicing at IVS2 705 locus (AID 930; active = well fitted curve in the direction sought with a large enough effect; an effect the other way counts as inactive or inconclusive;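 also: HeLa cells stably expressing the EGFP-705 splicing reporter; GFP fluorescence per well restored by corrected splicing of the IVS2-705 intron in EGFP; % of control where 0% means no effect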); conditions: HeLa EGFP-705 splicing reporter, GFP fluorescence, 48 h; series mostly up to 38.3 µM
Method in brief: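 Splice-correction reporter: EGFP cDNA split by beta-globin intron 2 bearing the 705 mutation, stably in HeLa. Compound incubation 2 days, 37C; fluorescent objects 5-250 µm summed per well.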

[16] = biological target: Cytochrome P450 3A4 (Homo sapiens) (UniProt P08684); experiment: qHTS Assay for Inhibitors and Substrates of Cytochrome P450 3A4 (AID 884; active = well fitted curve in the direction sought with a large enough effect; an effect the other way counts as inactive or inconclusive; also: potency is read from the fitted curve at half-maximal effect; nearly all actives have a fitted effect of over 50% in size); conditions: recombinant CYP3A4, Luciferin-PPXE luminescence; series mostly up to 57.1 µM
Method in brief: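 20 nM human CYP3A4 with 25 uM Luciferin-PPXE (at KM) in 200 mM KPO4, preincubated 10 min with compound; NADPH regeneration started a 60 min RT reaction. Luciferin detected by luminescence, normalized to 57 uM ketoconazole as full inhibition.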

[17] = measured here: cell count channel max response
[18] = measured here: lipid channel max response

Row | SMILES | Potency [1] | activity change, negative = inhibition [2] | Potency [3] | activity change, negative = inhibition [4] | activity, negative = inhibition [5] | Potency [6] | outcome [7] | Potency [8] | Potency [9] | activity change, negative = inhibition [10] | max response [10, 17] [%] | max response [10, 18] [%] | Potency [11] | Potency [12] | Potency [13] | outcome [14] | outcome [15] | Potency [16]
1 | COc1ccc(NC(=O)N2CC[C@@]3(CCCN(C(=O)c4cccn4C)C3)C2)cc1 | > 11.4 µM (inactive) | -0.362% (inactive) | inactive | 4.79% (inactive) | 8.48% (inactive) | > 46 µM (inactive) | inactive | inactive | inactive | 2.71% (inactive) | 12 | 14.4 | inactive | – | – | – | – | –
2 | O=C(Nc1ccccc1)N1CC2(CCN(C(=O)c3ccncc3)CC2)C1 | > 11.4 µM (inactive) | 12.1% (inactive) | 10 µM (active) | 7.64% (inactive) | -1.5% (inactive) | > 46 µM (inactive) | inactive | inactive | inactive | 3.73% (inactive) | -8.48 | -2.29 | inactive | – | – | – | – | –
3 | COc1ccc(NC(=O)N2CCCC3(CCN(C(=O)c4cnccn4)CC3)C2)cc1 | > 11.4 µM (inactive) | -0.971% (inactive) | inactive | 1.32% (inactive) | -7.92% (inactive) | > 46 µM (inactive) | inactive | inactive | inactive | 4.77% (inactive) | 1.78 | 8.5 | inactive | – | – | – | – | –
4 | O=C(Nc1cccc(F)c1)N1CCCC2(CCN(S(=O)(=O)c3ccccc3)CC2)C1 | > 11.4 µM (inactive) | -9.39% (inactive) | inactive | -29.9% (inactive) | -7.25% (inactive) | > 46 µM (inactive) | inactive | inactive | inactive | 1.65% (inactive) | 13.8 | 17.3 | inactive | – | – | – | – | –
5 | O=C(c1csnn1)N1CCC[C@@]2(CCN(c3ccccn3)C2)C1 | > 11.4 µM (inactive) | -10.6% (inactive) | inactive | -7.38% (inactive) | 8.47% (inactive) | > 46 µM (inactive) | inactive | inactive | inactive | 3.43% (inactive) | 4.63 | 10.9 | inactive | – | – | – | – | –
6 | CC(=O)N1CCC2(CCCN(C(c3ccccc3)c3ccccc3)C2)CC1 | > 11.4 µM (inactive) | -12.2% (inactive) | 15.8 µM (active) | 28.1% (inactive) | 17.6% (inactive) | > 46 µM (inactive) | inactive | inactive | inactive | 6.41% (inactive) | 3.3 | 12.6 | inactive | – | – | – | – | –
7 | O=C(Nc1cccc(F)c1)N1CC[C@@]2(CCCN(C(=O)c3ccco3)C2)C1 | > 11.4 µM (inactive) | 1.78% (inactive) | 25.1 µM (active) | -0.255% (inactive) | 8.88% (inactive) | > 46 µM (inactive) | inactive | inactive | inactive | 0.339% (inactive) | -5.34 | -1.46 | inactive | – | – | – | – | –
8 | CS(=O)(=O)N1CCC[C@@]2(CCN(Cc3nccs3)C2)C1 | > 11.4 µM (inactive) | -5.88% (inactive) | inactive | 5.31% (inactive) | 4.77% (inactive) | > 46 µM (inactive) | inactive | inactive | inactive | 7.12% (inactive) | 9.38 | 20.5 | inactive | – | – | – | – | –
9 | O=C(c1cnccn1)N1CCC[C@@]2(CCN(Cc3nccs3)C2)C1 | > 11.4 µM (inactive) | -10.4% (inactive) | inactive | 8.21% (inactive) | -0.706% (inactive) | > 46 µM (inactive) | inactive | inactive | inactive | 4.59% (inactive) | 14.2 | 20.9 | inactive | – | – | – | – | –
10 | COc1ccccc1CN1CC[C@@]2(CCCN(C(=O)c3cccn3C)C2)C1 | > 11.4 µM (inactive) | -17% (inactive) | inactive | -9.11% (inactive) | -10.5% (inactive) | > 46 µM (inactive) | inactive | inactive | inactive | 3.67% (inactive) | 9.96 | 13.2 | inactive | 0.316 µM (active) | – | – | – | –
11 | CS(=O)(=O)N1CCC2(CCN(C(c3ccccc3)c3ccccc3)CC2)CC1 | > 11.4 µM (inactive) | -4.08% (inactive) | inactive | -8.24% (inactive) | 3.12% (inactive) | > 46 µM (inactive) | inactive | inactive | 12.6 µM (active) | 0.47% (inactive) | -0.926 | 0.776 | inactive | 3.16 µM (active) | – | – | – | –
12 | COc1ccc(NC(=O)N2CCC3(CC2)CCN(C(=O)c2csnn2)CC3)cc1 | > 11.4 µM (inactive) | -4.35% (inactive) | 6.31 µM (active) | 3.59% (inactive) | -12% (inactive) | > 46 µM (inactive) | inactive | inactive | inactive | 8.17% (inactive) | 17.2 | 29.5 | inactive | – | – | – | – | –
13 | CS(=O)(=O)N1CCC2(CC1)CN(c1cccc(-c3ccccc3)c1)C2 | – | – | – | – | – | – | – | – | – | – | – | – | – | – | inactive | – | – | –
14 | O=C(c1cc(C(F)(F)F)cc(C(F)(F)F)c1)N1CCC[C@@]2(CCN(Cc3ccncc3)C2)C1 | – | – | – | – | – | – | – | – | – | – | – | – | – | – | 0.0794 µM (active) | – | – | –
15 | Cc1cccc(CNc2ncnc3ccc(-c4cccc(C#N)c4)cc23)c1 | – | – | – | – | – | – | – | – | – | – | – | – | – | – | – | inactive | inactive | –
16 | O=C(c1cnccn1)N1CCC[C@@]2(CCN(Cc3cc(C(F)(F)F)cc(C(F)(F)F)c3)C2)C1 | > 11.4 µM (inactive) | -16.9% (inactive) | inactive | 16.8% (inactive) | 2.8% (inactive) | – | inactive | inactive | inactive | 4.01% (inactive) | 14.7 | 20.7 | inactive | – | – | – | – | 7.94 µM (active)
